These results are taken from PubChem BioAssay (EPA / NIEHS).

Assay [1] concerns the target Paired box protein Pax-6 (Homo sapiens) (UniProt P26367). The experiment in a line: ATG_Pax6_CIS: Attagene CIS-FACTORIAL HepG2 Assay for human Paired Box 6 (PAX6) (AID 2282956). Particulars: HepG2 CIS-FACTORIAL PAX6 reporter transcription, RNA readout; actives raise or lower the signal. A digest of the protocol: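 HepG2 cells transiently transfected with cis-promoter-driven multiplexed reporter units sensing endogenous transcription factor activity; 24 h chemical exposure. Reporter mRNA quantified by RT-PCR, 6-FAM labelling, HpaI digestion and capillary electrophoresis; bidirectional fit versus DMSO baseline.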

Assay [2] in a line: ATG_PXRE_CIS: Attagene CIS-FACTORIAL HepG2 Assay for human Pregnane X Receptor Element (PXRE) (AID 2282957). Particulars: HepG2 Attagene CIS-FACTORIAL PXRE reporter, mRNA; actives raise or lower the signal. A digest of the protocol:
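Transfect HepG2 with MRTUs (cis promoter elements); dose chemical, incubate 24 h; isolate RNA, RT with oligo(dT), PCR, 6-FAM label, HpaI cut, CE. Gain/loss fit vs DMSO.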

The nature of assay [3]: ATG_PPRE_CIS: Attagene CIS-FACTORIAL HepG2 Assay for human Peroxisome Proliferator-activated Response Element (PPRE) (AID 2282958). Particulars: HepG2 PPRE cis-element reporter, Attagene transcription factor profiling; actives raise or lower the signal. An outline of the steps: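 After human HepG2 hepatoma cells were transiently transfected with cis-promoter reporter constructs, they were exposed to test chemicals for 24 hours. Reporter RNA was then reverse-transcribed, PCR-amplified, FAM-labeled, HpaI-digested and quantified by capillary electrophoresis.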

Assay [4] can be described thus: ATG_RORE_CIS: Attagene CIS-FACTORIAL HepG2 Assay for human RAR-related Orphan Receptor Element (RORE) (AID 2282959). The note with it: HepG2 Attagene cis-factorial RORE reporter, mRNA; actives raise or lower the signal. A digest of the protocol: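 Measured here: transcript induction of a cis-regulated reporter in HepG2 cells transiently transfected via FuGene 6. After 24 h, RNA was processed by RT-PCR and fluorescent capillary electrophoresis; DMSO defined baseline activity.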

A short description of assay [5]: ATG_Sox_CIS: Attagene CIS-FACTORIAL HepG2 Assay for human SRY-box transcription factor (SOX) (AID 2282960). Particulars: HepG2 Attagene cis-factorial SOX reporter, mRNA; actives raise or lower the signal. A digest of the protocol:
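Using transiently transfected HepG2 cells, reporter transcription driven by cis elements was assessed 24 h after dosing. Signal was fluorescence of capillary-separated RT-PCR products, with DMSO defining baseline activity.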

Assay [6] addresses Transcription factor Sp1 (Homo sapiens) (UniProt P08047). The experiment in a line: ATG_Sp1_CIS: Attagene CIS-FACTORIAL HepG2 Assay for human Specificity Protein 1 (Sp1) (AID 2282961). Particulars: HepG2 Sp1 cis-reporter transcription, actives raise or lower the signal. A digest of the protocol: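 After transient transfection of HepG2 cells with cis-promoter reporter units and 24 h chemical treatment, reporter transcripts were quantified by RT-PCR and capillary electrophoresis fluorescence. Gain- and loss-of-signal fitted against DMSO.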

The nature of assay [7]: ATG_SREBP_CIS: Attagene CIS-FACTORIAL HepG2 Assay for human Sterol Regulatory Element Binding (SREBP) (AID 2282962). The note with it: HepG2 Attagene cis-factorial SREBP reporter, mRNA; actives raise or lower the signal. A digest of the protocol:
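HepG2 cells transiently transfected with multiplexed cis-promoter reporter units sensing endogenous transcription factors; reporter mRNA measured 24 h after dosing by RT-PCR, 6-FAM labeling, HpaI digestion and capillary electrophoresis. Bidirectional fit versus DMSO.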

For assay [8], the target named is Signal transducer and activator of transcription 3 (Homo sapiens) (UniProt P40763). The assay can be described thus: ATG_STAT3_CIS: Attagene CIS-FACTORIAL HepG2 Assay for human Signal Transducer and Activator of Transcription 3 (STAT3) (AID 2282963). Particulars: HepG2, Attagene cis-factorial STAT3 reporter transcription; actives raise or lower the signal. A digest of the protocol: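 HepG2 cells transiently transfected with multiple cis-element-driven reporter units report endogenous transcription factor activity. After 24 h compound exposure, reporter mRNA is measured by RT-PCR, 6-FAM labelling, HpaI digestion and capillary electrophoresis. Fitted bidirectionally versus DMSO.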
Sequence of Signal transducer and activator of transcription 3 (Homo sapiens) (P40763 whole entry, looked up): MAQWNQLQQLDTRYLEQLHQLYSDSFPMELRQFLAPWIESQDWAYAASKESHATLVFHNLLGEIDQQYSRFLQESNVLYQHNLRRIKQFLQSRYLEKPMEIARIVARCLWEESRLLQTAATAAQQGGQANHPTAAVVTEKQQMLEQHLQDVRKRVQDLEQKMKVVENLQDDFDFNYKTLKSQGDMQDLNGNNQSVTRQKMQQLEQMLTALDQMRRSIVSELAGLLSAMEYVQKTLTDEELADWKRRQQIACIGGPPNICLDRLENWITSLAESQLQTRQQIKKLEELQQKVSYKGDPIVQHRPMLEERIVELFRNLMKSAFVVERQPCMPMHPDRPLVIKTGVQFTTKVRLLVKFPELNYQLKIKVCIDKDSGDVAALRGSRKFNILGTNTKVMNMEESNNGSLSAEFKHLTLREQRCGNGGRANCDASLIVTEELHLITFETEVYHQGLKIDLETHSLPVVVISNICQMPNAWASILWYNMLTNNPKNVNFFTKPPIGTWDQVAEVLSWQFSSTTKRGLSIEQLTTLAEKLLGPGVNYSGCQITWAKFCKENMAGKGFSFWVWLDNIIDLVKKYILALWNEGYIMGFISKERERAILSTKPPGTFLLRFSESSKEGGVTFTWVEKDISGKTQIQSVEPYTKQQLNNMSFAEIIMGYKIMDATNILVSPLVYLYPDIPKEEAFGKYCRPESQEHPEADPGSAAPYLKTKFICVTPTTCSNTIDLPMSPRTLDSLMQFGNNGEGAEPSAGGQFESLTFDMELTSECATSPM

Assay [9] can be described thus: ATG_TA_CIS: Attagene CIS-FACTORIAL HepG2 Assay for human TA Basal Promoter (AID 2282964). The note with it: HepG2 Attagene CIS-factorial TA basal promoter reporter; actives raise or lower the signal. An outline of the steps:
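Transfected HepG2, 24 h compound exposure; RNA → RT-PCR → FAM primer extension → HpaI cut → CE fluorescence. Gain/loss-of-signal fitted against DMSO negative control. Background-control readout.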

A short description of assay [10]: ATG_TCF_b_cat_CIS: Attagene CIS-FACTORIAL HepG2 Assay for human T-Cell-Factor with beta-catenin (TCF/b-cat) (AID 2282965). The note with it: HepG2 TCF/beta-catenin cis-reporter transcription, actives raise or lower the signal. A digest of the protocol:
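HepG2 cells transiently transfected with cis-promoter-driven multiplexed reporter units; reporter mRNA measured 24 h after dosing by RT-PCR, FAM labelling, HpaI digestion and capillary electrophoresis. Bidirectional fitting relative to DMSO baseline.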

“And” between values parts separate entries of the source, which are not always exact repeats. Equal entries are not always repeated. Where a structure was tested more than once in an assay, its records may differ in their call. The source made the active and inactive calls. Rule for the calls: active = hit-call score of the fitted dose curve at least 0.9, where 1 is the maximum; inactive = score below 0.9.

Sequence of Transcription factor Sp1 (Homo sapiens) (P08047 whole entry, looked up): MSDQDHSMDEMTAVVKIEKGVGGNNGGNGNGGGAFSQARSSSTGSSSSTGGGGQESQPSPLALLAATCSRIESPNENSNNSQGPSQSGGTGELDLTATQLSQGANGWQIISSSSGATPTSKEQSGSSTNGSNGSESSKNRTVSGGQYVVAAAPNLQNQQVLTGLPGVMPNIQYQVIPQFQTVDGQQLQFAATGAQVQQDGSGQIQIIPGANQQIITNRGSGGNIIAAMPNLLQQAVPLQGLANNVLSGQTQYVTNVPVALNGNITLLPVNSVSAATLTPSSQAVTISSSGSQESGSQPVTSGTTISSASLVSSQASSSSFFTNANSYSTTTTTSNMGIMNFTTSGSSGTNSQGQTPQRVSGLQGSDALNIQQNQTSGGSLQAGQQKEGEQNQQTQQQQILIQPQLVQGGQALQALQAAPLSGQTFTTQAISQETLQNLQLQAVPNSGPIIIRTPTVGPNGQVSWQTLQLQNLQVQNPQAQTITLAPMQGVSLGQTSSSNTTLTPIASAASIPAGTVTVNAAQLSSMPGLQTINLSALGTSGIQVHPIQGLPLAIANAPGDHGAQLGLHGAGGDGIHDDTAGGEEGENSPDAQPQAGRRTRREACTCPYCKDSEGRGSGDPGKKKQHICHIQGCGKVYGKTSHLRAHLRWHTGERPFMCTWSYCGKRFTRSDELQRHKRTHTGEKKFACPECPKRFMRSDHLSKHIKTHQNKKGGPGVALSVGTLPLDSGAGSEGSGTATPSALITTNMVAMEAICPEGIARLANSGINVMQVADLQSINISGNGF
Sequence of Paired box protein Pax-6 (Homo sapiens) (P26367 whole entry, looked up): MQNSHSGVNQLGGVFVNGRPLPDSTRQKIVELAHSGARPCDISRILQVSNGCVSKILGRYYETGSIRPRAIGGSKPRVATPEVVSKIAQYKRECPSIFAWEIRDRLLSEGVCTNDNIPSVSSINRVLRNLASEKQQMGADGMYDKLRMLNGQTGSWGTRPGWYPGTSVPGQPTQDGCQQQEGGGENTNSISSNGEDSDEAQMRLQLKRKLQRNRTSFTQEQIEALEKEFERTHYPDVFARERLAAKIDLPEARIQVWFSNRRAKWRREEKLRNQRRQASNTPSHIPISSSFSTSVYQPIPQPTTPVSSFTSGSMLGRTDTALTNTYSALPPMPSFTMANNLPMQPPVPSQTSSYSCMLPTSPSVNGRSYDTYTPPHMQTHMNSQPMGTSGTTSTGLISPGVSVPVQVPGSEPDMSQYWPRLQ

As for `CCOP(=S)(OCC)SCCSCC`, the result in [1], in assay [3], in assay [4], in assay [5], in [6] and in [8] was inactive. Also, the compound was classed as inactive in assay [9] and in [10]. Also, the AC50 (as a rule, the concentration at which the activity in the assay is half-maximal) in assay [2] is 13.7 µM (active); in assay [7], 29.5 µM (active).

Regarding `CCc1cnc(C2=NC(C)(C(C)C)C(=O)N2)c(C(=O)O)c1` (centres undefined), the call in assay [1], in assay [2], in assay [3], in [4], in assay [5] and in [6] was inactive. Besides, the compound was classed as inactive in assay [7], in assay [8], in assay [9] and in assay [10].

Consider `Cc1nn(-c2cc(NS(C)(=O)=O)c(Cl)cc2Cl)c(=O)n1C(F)F`, for which the compound was classed as inactive in assay [1], in assay [3], in assay [4], in [5], in assay [6] and in assay [7]. Besides, the compound was called inactive in assay [8], in assay [9] and in assay [10]. For the same compound, the concentration at half-maximal activity (AC50) in assay [2] was 5.33 µM (active).

As to `CC(COc1ccc(Oc2ccccc2)cc1)Oc1ccccn1` (centres undefined), the call in [1], in assay [5], in assay [6], in assay [7], in assay [9] and in [10] was inactive. Moreover, the AC50 in [2] is 13.7 µM (active); in assay [3] it was 15.1 µM (active); in [4] it was 12.2 µM (active).

With `CC(=NC#N)N(C)Cc1ccc(Cl)nc1`, the compound was classed as inactive in [1], in assay [3], in assay [4], in [5], in [6] and in assay [7]. The compound was called inactive in assay [8], in assay [9] and in assay [10]. In addition, the AC50 in assay [2] is 64.9 µM (active).

As for `Nc1c(Cl)cc([N+](=O)[O-])cc1Cl`, the outcome in [1], in [4], in assay [5], in assay [6], in assay [7] and in [9] was inactive. The compound was called inactive in assay [10]. Further, the AC50 is 44.2 µM (active) in assay [2], 34.4 µM (active) in assay [3] and 75.9 µM (active) in assay [8].

Take `N#CSCSC#N`: the outcome in assay [1], in [3], in assay [4], in assay [5], in [6] and in assay [7] was inactive. Further, the outcome in assay [9] and in assay [10] was inactive. In addition, the AC50 in assay [2] is 1.26 µM (active).

Regarding `O=[N+]([O-])c1cc(C(F)(F)F)c(Cl)c([N+](=O)[O-])c1Nc1ncc(C(F)(F)F)cc1Cl`, the concentration at half-maximal activity (AC50) in assay [1] was 6.88 µM (active); in [2] it was 2.84 µM (active) and 1.27 µM (active); in assay [3] it was 14.6 µM (active); in assay [9] it was 15.4 µM (active); in [10], 16.1 µM (active). Besides, the call in [1], in assay [3], in assay [4], in assay [5], in assay [6] and in [7] was inactive. For the same compound, the compound was classed as inactive in assay [9] and in assay [10].

For `CCOP(=O)(OCC)Oc1cc(C)nc(C(C)C)n1`, the compound was called inactive in [1], in [2], in assay [3], in assay [4], in [5] and in assay [6]. Besides, the outcome in assay [7], in [8], in [9] and in [10] was inactive.

With `CCC(CC)Nc1c([N+](=O)[O-])cc(C)c(C)c1[N+](=O)[O-]`, the call in assay [1], in assay [3], in assay [4], in [5], in [6] and in [7] was inactive. In addition, the result in assay [8], in assay [9] and in [10] was inactive. In addition, the AC50 in [2] is 5.39 µM (active).

In the case of `CCOP(=S)(OCC)Oc1ccc2c(C)c(Cl)c(=O)oc2c1`, the call in assay [1], in assay [4], in assay [5], in assay [6], in assay [7] and in [8] was inactive. Further, the compound was classed as inactive in [9] and in assay [10]. Further, the AC50 in [2] is 1.46 µM (active); in assay [3], 15 µM (active).

Turning to `FC(F)C(F)(F)OCC(Cn1cncn1)c1ccc(Cl)cc1Cl` (centres undefined), the AC50 in assay [1] is 78.8 µM (active); in assay [2], 6.25 µM (active); in assay [3], 44.5 µM (active); in assay [4], 50 µM (active); in assay [7], 13.2 µM (active). The outcome in [5], in [6], in [9] and in assay [10] was inactive.

`CC(C)[C@H](C(=O)O[C@H](C#N)c1cccc(Oc2ccccc2)c1)c1ccc(Cl)cc1`: the compound was classed as inactive in assay [1], in assay [3], in [4], in assay [5], in assay [6] and in [7]. In addition, the compound was called inactive in assay [8], in [9] and in assay [10]. Further, in [2], the AC50 was 1.04 µM (active).

On to `CCOP(=S)(OCC)Oc1ccc([N+](=O)[O-])cc1`, for which the compound was classed as inactive in assay [1], in assay [4], in assay [5], in assay [6], in [8] and in assay [9]. Besides, in assay [10], the result was inactive. Further, the AC50 was 9.68 µM (active) in assay [2], 50 µM (active) in assay [3] and 89.1 µM (active) in assay [7].

Regarding `CCCCOC(=O)[C@@H](C)Oc1ccc(Oc2ccc(C#N)cc2F)cc1`, the outcome in [1], in assay [3], in [4], in assay [5], in [6] and in assay [7] was inactive. Moreover, the compound was called inactive in assay [9] and in [10]. Moreover, the AC50 in assay [2] is 64.7 µM (active).

Regarding `CC(C1CC1)C(O)(Cn1cncn1)c1ccc(Cl)cc1` (centres undefined), the call in assay [1], in assay [3], in [4], in assay [5], in [6] and in assay [7] was inactive. Also, the outcome in assay [8], in assay [9] and in assay [10] was inactive. For the same compound, the AC50 in [2] is 24.8 µM (active).
